# Experimental data reported in the supplement of paper PMC12282887.
# ± gives the standard deviation of the averaged measurements.
# Key:
# Assay in all cases: promoter activity interaction Z-score (Lux/OD deviation from empty-vector control); higher = stronger promoter induction by the compound
# [1] = system: E. coli BW25113 acrABp lux reporter
# Method in brief: (§1)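 OD600 and luminescence of E. coli BW25113 reporter cultures (40 µl LB Lennox, 384-well plates, 37°C) were measured every 30 min for 12 h. Integration ran over 0–8 h for wild type or 1–9 h for deletion strains, and wells with growth below 10% of the median were dropped. The score is the Z-transformed residual of growth-normalised luminescence fitted against a control.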
# [2] = system: E. coli BW25113 micFp lux reporter
# Method in brief: as §1
# [3] = system: E. coli BW25113 ompFp lux reporter
# Method in brief: as §1
# [4] = 1 µg/ml, genetic background: wild type
# [5] = 1 µg/ml, genetic background: ΔmarA
# [6] = 1 µg/ml, genetic background: Δrob
# [7] = 1 µg/ml, genetic background: ΔsoxS
# [8] = 1.9 µg/ml, genetic background: wild type
# [9] = 1.9 µg/ml, genetic background: ΔmarA
# [10] = 1.9 µg/ml, genetic background: Δrob
# [11] = 1.9 µg/ml, genetic background: ΔsoxS
# [12] = 3.8 µg/ml, genetic background: wild type
# [13] = 3.8 µg/ml, genetic background: ΔmarA
# [14] = 3.8 µg/ml, genetic background: Δrob
# [15] = 3.8 µg/ml, genetic background: ΔsoxS
# [16] = 7.7 µg/ml, genetic background: wild type
# [17] = 7.7 µg/ml, genetic background: ΔmarA
# [18] = 7.7 µg/ml, genetic background: Δrob
# [19] = 7.7 µg/ml, genetic background: ΔsoxS
structure (smiles),measurement,setting,value
NC1CONC1=O (stereo not drawn) [Cycloserine D],promoter activity interaction Z-score,[1]; [4],0.0277 ± 0.22
same,promoter activity interaction Z-score,[1]; [5],0.657 ± 0.33
same,promoter activity interaction Z-score,[1]; [6],-0.0729 ± 0.055
same,promoter activity interaction Z-score,[1]; [7],0.00357 ± 0.22
same,promoter activity interaction Z-score,[1]; [8],-0.389 ± 0.056
same,promoter activity interaction Z-score,[1]; [9],0.57 ± 0.12
same,promoter activity interaction Z-score,[1]; [10],0.0199 ± 0.26
same,promoter activity interaction Z-score,[1]; [11],-0.339 ± 0.62
same,promoter activity interaction Z-score,[1]; [12],-0.136 ± 0.039
same,promoter activity interaction Z-score,[1]; [13],-0.29 ± 0.2
same,promoter activity interaction Z-score,[1]; [14],0.00284 ± 0.03
same,promoter activity interaction Z-score,[1]; [15],-0.0366 ± 0.12
same,promoter activity interaction Z-score,[1]; [16],-0.588 ± 0.2
same,promoter activity interaction Z-score,[1]; [17],-0.128 ± 0.24
same,promoter activity interaction Z-score,[1]; [18],-0.0882 ± 0.11
same,promoter activity interaction Z-score,[1]; [19],-0.319 ± 0.24
same,promoter activity interaction Z-score,[2]; [4],0.0376 ± 0.12
same,promoter activity interaction Z-score,[2]; [5],-0.00943 ± 0.084
same,promoter activity interaction Z-score,[2]; [6],-0.118 ± 0.074
same,promoter activity interaction Z-score,[2]; [7],-0.0115 ± 0.022
same,promoter activity interaction Z-score,[2]; [8],-0.417 ± 0.2
same,promoter activity interaction Z-score,[2]; [9],-0.00494 ± 0.0052
same,promoter activity interaction Z-score,[2]; [10],-0.0732 ± 0.01
same,promoter activity interaction Z-score,[2]; [11],-0.388 ± 0.035
same,promoter activity interaction Z-score,[2]; [12],-0.305 ± 0.5
same,promoter activity interaction Z-score,[2]; [13],-0.0376 ± 0.047
same,promoter activity interaction Z-score,[2]; [14],-0.0224 ± 0.047
same,promoter activity interaction Z-score,[2]; [15],-0.251 ± 0.019
same,promoter activity interaction Z-score,[2]; [16],-0.38 ± 0.0041
same,promoter activity interaction Z-score,[2]; [17],0.0683 ± 0.028
same,promoter activity interaction Z-score,[2]; [18],0.105 ± 0.092
same,promoter activity interaction Z-score,[2]; [19],-0.294 ± 0.16
same,promoter activity interaction Z-score,[3]; [4],0.314 ± 0.21
same,promoter activity interaction Z-score,[3]; [5],0.134 ± 0.086
same,promoter activity interaction Z-score,[3]; [6],-0.394 ± 0.46
same,promoter activity interaction Z-score,[3]; [7],0.0539 ± 0.036
same,promoter activity interaction Z-score,[3]; [8],-0.14 ± 0.24
same,promoter activity interaction Z-score,[3]; [9],0.387 ± 0.13
same,promoter activity interaction Z-score,[3]; [10],-0.422 ± 0.075
same,promoter activity interaction Z-score,[3]; [11],-0.381 ± 0.19
same,promoter activity interaction Z-score,[3]; [12],-0.202 ± 0.043
same,promoter activity interaction Z-score,[3]; [13],0.194 ± 0.031
same,promoter activity interaction Z-score,[3]; [14],0.0558 ± 0.16
same,promoter activity interaction Z-score,[3]; [15],0.0329 ± 0.09
same,promoter activity interaction Z-score,[3]; [16],-0.567 ± 0.3
same,promoter activity interaction Z-score,[3]; [17],0.0892 ± 0.075
same,promoter activity interaction Z-score,[3]; [18],0.153 ± 0.069
same,promoter activity interaction Z-score,[3]; [19],-0.485 ± 0.02
